Source: PubChem BioAssay (NCI)
This is part of a sample that, as a whole, favours compounds with a hit. Of some 83,000 tested, about 20% had one in any assay.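 Treatment: one concentration, 48 hours, 96-well format. Scoring: percent growth, with anything below 10 considered active.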 Calls of active or inactive are those of the source.

Test system: ACHN renal
Experiment: NCI-60 one-dose screen, 48 h (100 = growth as untreated, 0 = no growth, -100 = all killed)
Conditions: 10 µM unless noted

Row | SMILES | growth
1 | O=C(Nc1ccc(-n2ccc3c(NC(=O)c4ccccc4)ncnc32)cc1)c1ccc(Cl)c(C(F)(F)F)c1 | 27.6% (inactive)
2 | O=C1/C(=C/c2cccc3cnccc23)Cc2cc(F)ccc21 | 95.7% (inactive)
3 | O=C(NCCNc1nccc(-c2c(-c3cccc(O)c3)nc3sccn23)n1)c1ccccc1O | 46.1% (inactive)
4 | COc1ccc(-c2nnc(SCC(=O)N3CCN(c4cc5c(cc4F)c(=O)c(C(=O)O)cn5C4CC4)CC3)o2)cc1OC | 102% (inactive)
5 | CC(C)(C)C(=O)/C=c1/[nH]c(=O)/c(=C/c2ccccc2O)s1 | 74.5% (inactive)
6 | O=C1c2ccccc2OC=C(c2ccccc2)N1CCCCN1CCCCC1 | 104% (inactive)
7 | COc1cc(-c2nc(SCC(=O)Nc3ccc(C(C)=O)cc3)[nH]c(=O)c2C#N)cc(OC)c1OC | 41.6% (inactive)
8 | O=C1OC(N(Cc2ccc(Cl)cc2)c2ccccc2)c2ccccc21 (stereo not drawn) | 108% (inactive)
9 | CCCCCCCCCCCCCCCC(=O)NS(=O)(=O)OC[C@H]1O[C@@H](n2cnc3c(N)ncnc32)[C@H](O)[C@@H]1O | -18.6% (active)
10 | COc1ccc(-c2nnc(NC(=O)CN3CCN(c4cc5c(cc4F)c(=O)c(C(=O)O)cn5C4CC4)CC3)s2)cc1OC | 109% (inactive)
11 | O=S(=O)(CCN1CCOCC1)Nc1cc(-c2ccc3ncnc(Nc4ccc(F)c(Cl)c4)c3c2)cnc1Cl | 9.87% (active)
12 | C[C@]12O[C@H]1[C@H](O)c1c(cc(O)c3c1C(=O)c1cccc(O)c1-3)C2=O | 99.3% (inactive)
13 | COc1ccc(OCC(O)CN2CCN(c3ccc(Cl)cc3)CC2)cc1 (stereo not drawn) | 101% (inactive)
14 | O=C1COc2ccccc2C(=O)N1CCCCN1CCCCC1 | 99.2% (inactive)
15 | CCn1c(SCC(=O)c2ccc(Br)cc2)nnc1-c1cc2c([nH]c3ccccc32)c(-c2cccc(O)c2)n1 | 60.5% (inactive)
16 | CC[C@H]1[C@@H]2C=C[C@@H]3[C@H]4C/C=C\C(=O)NCCC[C@@H]5NC(=O)/C(=C(O)/C=C/[C@@H]4C[C@@H]3[C@H]2C[C@H]1C)C5=O | -84.1% (active)
17 | CCn1c(SC)nnc1-c1cc2c([nH]c3ccccc32)c(-c2cccc(O)c2)n1 | 30.5% (inactive)
18 | Nc1ncnc2c1ncn2C1OC(COC(c2ccccc2)(c2ccccc2)c2ccccc2)C(O)C1O (stereo not drawn) | 47.9% (inactive)
19 | O=C(Nc1cccc(-n2ccc3c(NC(=O)c4ccccc4)nccc32)c1)c1cc(N2CCOCC2)cc(C(F)(F)F)c1 | 6% (active)
20 | CCOC(=O)c1[nH]c(-c2ccc(Cl)cc2)cc1-c1cccnc1 | 35.7% (inactive)
21 | O=c1c2ccccc2[nH]n1Cc1ccc2c(c1)OCO2 | 103% (inactive)
22 | CCN(CC)CCN1C(=O)c2c(c3c4ccccc4[nH]c3c3[nH]c4ccccc4c23)C1=O | 62% (inactive)
23 | C=CCn1c(SCC(=O)Nc2ccc(C(=O)/C=C/c3cc(OC)c(OC)c(OC)c3)cc2)nnc1-c1ccc(OC)cc1 | -56.1% (active)
